Screens: PubChem BioAssay, several laboratories
Wnt bcat act: Wnt/beta-catenin pathway activation; 300,000 compounds, 1.2% hits; Wnt/beta-catenin reporter cell assay, activator, plate reader; activation, % at 9.35 µM; in the data active means activation above about 30%, passing the limit was not always enough; inconclusive means no clear call, values can overlap the other calls;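 further: 0% = neutral control wells and 100% = positive control wells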
FGF22 binding: FGF22 (human) thermal shift binding; Q9HCT0; recombinant FGF22 thermal shift, SYPRO orange fluorescence; percent of sucrose octasulfate shift, DMSO zero; activity (Tm shift, normalised), % at 9.99 µM; 340,000 compounds, 1.5% hits;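 active means mean Tm shift, scaled 0 neutral to 100 positive control, at about 1.3% or above, every replicate too, limit read from the data; inconclusive means no clear call, values can overlap the other calls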
Target sequence (Q9HCT0 whole entry, looked up): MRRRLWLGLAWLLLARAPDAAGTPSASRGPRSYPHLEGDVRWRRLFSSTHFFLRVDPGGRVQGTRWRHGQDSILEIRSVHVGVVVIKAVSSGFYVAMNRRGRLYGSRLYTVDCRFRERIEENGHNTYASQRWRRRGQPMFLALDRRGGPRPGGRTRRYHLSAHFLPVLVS
SMARCA2 activ: increases SMARCA2 function in MMTV reporter cells; activation, % at 9.1 µM; MG213 cells, MMTV-luciferase reporter, dexamethasone, overnight; 370,000 compounds, 1% hits; AID 652017; in the data active means activation above about 7.8%;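 further: 0% = vehicle wells and 100% = reference activator wells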
esBAF inh: blocks esBAF chromatin remodeling in mouse ES cells | reporter increase, % at 12.5 µM | Bmi1-luciferase knock-in reporter, 24 h; 100% = twice the neutral-well signal | AID 602393 | 350,000 compounds, 2% hits; in the data active means activation above about 40%; inconclusive means no clear call, values can overlap the other calls;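 further: 0% = median of the plate's neutral control wells and 100% = double that signal; a rise in the Bmi1 reporter signal indicates esBAF inhibition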
MLL AF4-AF9 inh: MLL-AF4/AF9 protein interaction inhibition; inhibition, % at 10 µM; P42568; AlphaScreen, biotin-AF4 peptide binding to FLAG-AF9; AID 651704; 350,000 compounds, 0.47% hits;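 active means every replicate reaching a set inhibition limit, whatever the replicate mean, cut at about 25% in these data; inconclusive means mean inhibition reaches that limit but some replicates miss it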;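 further: 0% = plate neutral control median and 100% = total signal loss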
Target sequence (P42568 whole entry, looked up): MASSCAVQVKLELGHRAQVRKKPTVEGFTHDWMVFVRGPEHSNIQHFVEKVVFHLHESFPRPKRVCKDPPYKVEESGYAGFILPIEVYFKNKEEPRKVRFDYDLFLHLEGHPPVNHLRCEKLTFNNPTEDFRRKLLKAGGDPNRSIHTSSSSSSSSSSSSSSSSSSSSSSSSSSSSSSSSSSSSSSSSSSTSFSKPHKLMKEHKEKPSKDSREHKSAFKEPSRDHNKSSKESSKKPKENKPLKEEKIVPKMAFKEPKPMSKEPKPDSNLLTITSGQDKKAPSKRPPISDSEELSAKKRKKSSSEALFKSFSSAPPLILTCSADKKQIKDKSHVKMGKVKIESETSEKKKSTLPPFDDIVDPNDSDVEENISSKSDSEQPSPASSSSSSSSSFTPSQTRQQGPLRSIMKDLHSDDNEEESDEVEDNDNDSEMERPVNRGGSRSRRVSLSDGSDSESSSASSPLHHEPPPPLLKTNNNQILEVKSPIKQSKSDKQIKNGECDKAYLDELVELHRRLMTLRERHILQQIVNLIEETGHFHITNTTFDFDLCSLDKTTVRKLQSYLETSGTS
MITF act: increases MITF-driven TRPM1 promoter luciferase signal; SK-MEL-5 TRPM1-promoter luciferase, 24 h; % of positive control, neutral wells = 0; activation, % at 12.5 µM; 300,000 compounds, 0.75% hits;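 active means mean activation of at least 80% with every replicate also reaching 80%; inconclusive means mean reaches 80% but some replicate falls short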;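 further: 0% = neutral control wells and 100% = parthenolide positive control wells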
Numbers without * were called inactive; u = inconclusive; x = no result given. Rows were chosen to be rich in hits. Some 4.3% of all compounds tested hit in one or more screens of this group.

SMILES | Wnt bcat act | FGF22 binding | SMARCA2 activ | esBAF inh | MLL AF4-AF9 inh | MITF act
O=C1c2ccccc2CCC12OC2c1ccc([N+](=O)[O-])cc1 (stereo unspecified) | 3.2 | 43.6* | -3.3 | x | -46.5 | x
Oc1ccccc1C=NNc1nc2ccccc2s1 | 4.5 | 0.7 | -1.7 | 50.9* | 7.0 | -3.6
Nc1nc(-c2ccc(-c3ccccc3)cc2)cs1 | 16.5 | 42.7 | 2.9 | 59.4* | 2.0 | 63.9
CC(=O)Nc1cccc(-c2csc(Nc3ccc(C)cn3)n2)c1 | x | x | 3.2 | x | x | 119.0*
COC(=O)COc1ccc2c(=O)c(-c3ccccc3)coc2c1 | 1.3 | 0.0 | -0.5 | 1.6 | -4.5 | x
COc1cc(-c2nc(C)c(C(C)=O)n2O)ccc1OCC(=O)Nc1ccc(F)cc1 | -1.5 | 0.2 | 3.0 | -0.1 | 2.9 | 8.0
C[C@@H]1CCCCO[C@H](CN(C)Cc2ccncc2)[C@H](C)CN([C@@H](C)CO)C(=O)c2cc(NC(=O)c3ccncc3)ccc2O1 | x | 0.5 | x | x | -1.6 | x
COc1ccc(C(=O)OCc2cc(=O)oc3cc(C)ccc23)cc1S(=O)(=O)N1CCOCC1 | 3.1 | 0.0 | -0.5 | 16.8 | 2.2 | x
CC(=O)NCCCNc1ccc([N+](=O)[O-])cc1 | 12.9 | x | 2.1 | x | x | 20.9
O=C(Nc1ccc2nc(C3CC3)n(Cc3ccccc3)c(=O)c2c1)C1CC1 | 23.9 | 0.0 | 2.3 | 67.2* | 2.9 | 114.9*
OC[C@H]1O[C@@H](c2nc(-c3nc(-c4ccc(F)cc4)no3)cs2)[C@H](O)[C@@H]1O | 61.1* | 0.0 | 0.0 | 4.2 | -3.2 | x
N#Cc1ccc(N2Cc3ccccc3C2=NC(=O)c2cccs2)cc1 | 18.0 | 0.2 | 0.3 | x | -2.9 | 32.7
O=C(NNc1nc2cc3c(cc2s1)OCO3)c1ccccc1 | 5.0 | 0.0 | 0.3 | 31.1 | u | 12.4
CCCC(=O)Nc1ccc2c(c1)C(=O)N(C)C[C@H](OC)[C@@H](C)CN(Cc1ccc(-c3ccccn3)cc1)[C@H](C)CO2 | x | 0.1 | x | -7.7 | -0.2 | x
CCOCCOC(=O)C(C)Oc1ccc(Oc2nc(Cl)ccc2Cl)cc1 (stereo unspecified) | 0.7 | 43.3* | -1.6 | x | -4.6 | -14.9
CCC(C)N1CCC2(CC1)N=c1c(c3c4c5c(C)c(O)c3c(O)c1=NC(=O)C(C)=CC=C[C@H](C)[C@H](O)[C@@H](C)[C@@H](O)[C@@H](C)[C@H](OC(C)=O)[C@H](C)[C@@H](OC)C=CO[C@@](C)(O5)C4=O)N2 (stereo partly specified) | 0.5 | -0.4 | -0.2 | -4.5 | 27.0* | -1.1
COc1cc(/C=N/NC(=O)CC2(C)OCCCO2)ccc1OCc1ccccc1 | x | x | 2.0 | 42.4* | x | -1.4
CCOC(=O)C1CCCN(Cc2nc3ccc([N+](=O)[O-])cc3c(=O)n2-c2ccc(OC)cc2OC)C1 (stereo unspecified) | 19.8 | 0.2 | 7.0 | 13.1 | 2.8 | -13.1
COc1ccc(OC)c(NC(=O)COC(=O)c2ccc(S(=O)(=O)N3CCCCC3)cc2)c1 | -0.9 | 44.7* | -1.6 | 2.3 | -8.7 | x
Brc1ccc(-c2ncc(-c3ccccc3)cn2)cc1 | x | x | 3.4 | -3.2 | x | 33.3
O=C(/C=C/C=C/c1ccccc1)c1ccco1 | 39.6* | 0.3 | 4.5 | 5.1 | 4.8 | 16.0
CC(=O)c1sc(N/N=C\c2cccc(Br)c2)nc1C | 1.0 | 0.2 | 0.6 | u | -78.5 | 24.4
Cc1ccc(C)c(NC(=O)c2cc3ccccn3n2)c1 | 50.4* | 0.0 | 3.9 | 32.7 | -3.4 | 45.3
O=c1c2ccccc2c(=O)n(-c2ccccc2)n1-c1ccccc1 | 36.8* | -0.1 | -1.2 | -1.7 | 2.6 | -15.1
Cc1ccc(COc2ccc(/C=N/O)cc2)cc1 | 31.0* | 0.2 | 5.2 | x | 3.2 | 42.4
SMILES | Wnt bcat act | FGF22 binding | SMARCA2 activ | esBAF inh | MLL AF4-AF9 inh | MITF act
c1ccc(OCc2nc(-c3ccccc3)no2)cc1 | 77.9* | x | -3.5 | 67.9* | x | 101.7*
O=C(Nc1cccnc1)c1ccc(-c2ccccc2)cc1 | -3.6 | -0.1 | 3.9 | 93.0* | -2.8 | 65.2
O=C(CCC1CCCN(C(=O)c2cc3ccccc3o2)C1)NCc1ccc(F)c(F)c1 (stereo unspecified) | -1.3 | 0.1 | 1.1 | 56.3* | 1.3 | x
CO[C@H]1CN(C)C(=O)c2cc(NC(=O)Nc3ccccc3F)ccc2OC[C@@H](C)N(CC2CC2)C[C@@H]1C | x | 0.0 | x | -3.9 | 6.1 | x
CC(C)(C)c1cc(CCC(=O)Nc2ccncc2)cc(C(C)(C)C)c1O | -1.6 | 18.4* | 0.8 | x | 4.5 | 6.7
c1ccc2[nH]c(SCC3CCCCO3)nc2c1 (stereo unspecified) | 40.2* | -0.2 | 3.1 | x | -2.8 | 86.9*
C[C@@H]1CN([C@@H](C)CO)C(=O)c2cc(-c3ccncc3)cnc2O[C@H]1CN(C)C(=O)c1ccncc1 | x | -0.1 | x | 5.8 | -5.8 | x
CC(C)CSc1n[nH]c(=S)s1 | 2.7 | 43.1* | 5.6 | x | -2.6 | -4.4
O=C(NNC(=S)Nc1ccccc1Cl)c1ccccc1Br | 25.9 | -0.2 | 4.2 | 65.8* | -0.1 | 59.5
Cc1ccc(C(=O)Nc2nc(C(C)(C)C)cs2)s1 | x | x | 0.6 | 66.4* | x | 68.2
Cc1ccc(Oc2ccc(/C=N/O)cn2)cc1 | 5.3 | x | 2.8 | 48.0* | x | x
Cc1ccccc1-c1ccc(C(=O)Nc2cccc(F)c2)o1 | 26.6 | 0.5 | 4.9 | 45.1* | 1.5 | 52.6
O=[N+]([O-])c1cc(C(F)(F)F)ccc1NCCc1c[nH]c2ccccc12 | -9.4 | x | -1.0 | 7.7 | x | 8.9
CC(C)NC(=O)Nc1ccc2c(c1)C(=O)N([C@H](C)CO)C[C@H](C)[C@@H](CN(C)C(=O)Nc1cccc3ccccc13)O2 | x | 0.1 | x | -2.4 | -3.7 | x
O=C(Nc1ccccc1)[C@H]1[C@H](CO)[C@H]2Cn3c(cccc3=O)[C@@H]1N2C(=O)c1ccccc1 | x | 0.0 | x | -0.3 | -7.1 | x
Cc1ccc2nc(-c3ccc(NC(=S)NC(=O)CC(C)C)cc3)sc2c1 | 51.8* | x | 0.2 | 72.6* | x | x
CC(=O)Nc1ccc(S(=O)(=O)C(C#N)c2nc3ccccc3nc2NCCO)cc1 (stereo unspecified) | 46.3* | 0.1 | -1.5 | -0.7 | 0.7 | 0.6
Cc1c(C(=O)O)cccc1-c1ccc(/C=C2/NC(=O)N(c3ccccc3)C2=O)o1 | 4.9 | 0.9 | -2.1 | x | -1.1 | x
Cc1ccc(C(=O)Nc2cccc(Oc3ccccc3)c2)o1 | x | x | 2.3 | 68.5* | x | 89.7*
COc1ccc(-n2c(C)cc(C3=NNC(=NC4CC4)SC3)c2C)cc1 | 7.7 | -0.1 | 9.8* | x | 2.8 | 33.1
CCCC(=O)Oc1ccc2c(C)cc(=O)oc2c1 | -3.3 | 0.1 | -0.9 | x | 0.0 | -10.0
CCCC#Cc1cnc2c(c1)C(=O)N([C@H](C)CO)C[C@@H](C)[C@H](CN(C)C(=O)NC1CCCC1)O2 | x | 0.0 | x | 4.2 | -1.5 | x
COc1ccc(-c2csc(N3CCN(C(=O)c4ccccc4)CC3)n2)cc1 | x | x | -2.8 | 5.5 | x | x
COCCNC(=O)C[C@@H]1C[C@@H]2c3cc(NC(=O)CC4CC4)ccc3O[C@@H]2[C@H](CO)O1 | x | 0.8 | x | -5.2 | 0.0 | x
CC[C@]12C(=O)N(C)C[C@H]([C@@H]3C(=O)N(C)C(=O)[C@@H]31)N2C(=O)c1ccc(C)cc1 | -1.5 | 0.2 | -0.6 | 6.6 | 50.9* | 4.0
